The values that follow come from PubChem BioAssay.

As usually defined, the viability is a read-out of living cells in per cent, often relative to untreated cells.

SMILES strings stand for the structures. The source made the active and inactive calls.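 The calls were made as follows: active = viability at or under a set limit in both replicates, limit being median viability minus 3 SD (cut at about 48% in these data, passing the limit was not always enough); inconclusive = at or under the limit in just one replicate; inactive = at or above the limit in both replicates.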

The assay is described as follows: H69AR cell proliferation blockers – human, duplicate replicates, primary screen (AID 580).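 Also: 100% = mean luminescence of untreated wells and 0% = no signal.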 To be noted: H69AR lung tumor cells viability, ATP luminescence, 72 h; at 10 µM; hits give low values.
For the compound `COc1cccc(-n2ccnc2SCC(=O)N2CCc3ccccc32)c1`, the viability is 102% (inactive).

As to `C=CCc1cc(C(=O)N2CCCCC2)ccc1O`, the viability was 92.3% (inactive).

Regarding `CCN(CC)c1ccc(-c2nn3c(-c4cccnc4)nnc3s2)cc1`, the viability was 10.9% (active).

Turning to `Cc1ccc(NC(=O)CSc2nnc(-c3ccncc3)n2C)cc1C`, the viability is 92.2% (inactive).

On to `O=C(Nc1ccc(Br)cc1F)c1sccc1-n1cccc1`, for which the viability is 83.1% (inactive).

For the compound `Cc1nc(CNS(=O)(=O)c2ccc3c(c2)OCCO3)cs1`, the viability is 96.6% (inactive).

`CCOC(=O)c1[nH]c(C)c(C(=O)NCC2CCCO2)c1C` (stereo not given): the viability was 101% (inactive).

On to `N#CC1=C(N)N(c2ccccc2)C2=C(C(=O)CCC2)C1c1cccs1` (stereo not given), for which the viability was 70.3% (inactive).

Regarding `COc1cccc(C(=O)n2cnnc2N)c1OC`, the viability was 89.9% (inactive).

For the compound `COC(=O)c1cc2oc(C)cc2n1CC(=O)Nc1ccc(C)c(C)c1`, the viability was 83.8% (inactive).

On to `O=C(CSCc1cnn(-c2ccccc2)c1-n1cccc1)NCC1CCCO1` (stereo not given), for which the viability was 93.7% (inactive).

In the case of `N=c1c(C(=O)NCc2ccc3c(c2)OCO3)cc2c(=O)n3ccccc3nc2n1Cc1cccnc1`, the viability was 78.8% (inactive).

Consider `Cc1cc(Br)ccc1NC(=O)CCN1C(=O)c2ccncc2C1=O`, for which the viability is 95.6% (inactive).

Regarding `O=C1N2c3ccccc3CCc3cccc(c32)C1(O)C(F)(F)F` (stereo not given), the viability was 95.7% (inactive).

For the compound `Cn1c(SCC(=O)Nc2ccc3c(c2)oc2ccccc23)nnc1-c1ccccc1`, the viability is 69.4% (inactive).

For the compound `CCOc1ccc(S(=O)(=O)Nc2cccc(Cl)c2)cc1`, the viability is 18.8% (active).

For `Nn1c(CSc2nc3ccccc3o2)nnc1CSc1nc2ccccc2o1`, the viability was 103% (inactive).

As to `CC1=C(C(=O)OC2CCCCC2)C(c2cccnc2)n2ncnc2N1` (stereo not given), the viability was 81.8% (inactive).

Turning to `COC(=O)c1ccccc1NC(=O)C1CC(=O)N(c2ccccc2)C1` (stereo not given), the viability was 102% (inactive).

Consider `O=C(c1ccc2c(c1)OCCO2)C1CCN(C(=O)c2ccc(F)cc2)CC1`, for which the viability is 83.8% (inactive).

`Cc1nc(=S)n(-c2ccccc2)[nH]1`: the viability was 107% (inactive).

Regarding `CC(C)CC(=O)Nc1ccccc1-c1nnn(CC(=O)N2CCOCC2)n1`, the viability was 86.8% (inactive).

For `O=C(c1ccccc1)N1CCCCC(Sc2nnnn2-c2ccccc2)C1=O` (stereo not given), the viability is 104% (inactive).

For the compound `CC(=O)Nc1ccccc1OCc1nnc(-c2cccs2)o1`, the viability is 98.1% (inactive).

Regarding `CCOc1ccc(CN2CCN(c3cc(C)nc4c5c(C)cc(C)nc5nn34)CC2)cc1`, the viability is 88.8% (inactive).

Take `CCSc1nnc2c(n1)OC=Nc1ccc(Br)cc1-2`: the viability is 99.7% (inactive).

For the compound `Cc1ccc2nc(SCC(=O)NCc3ccco3)c(C#N)cc2c1`, the viability is 62.2% (inactive).

As to `CCN(CC)c1ccc2cc(NC(=O)CCC(=O)O)c(=O)oc2c1`, the viability is 95.7% (inactive).

In the case of `COc1ccc(CN(CC(=O)NCc2ccco2)C(=O)CCC(=O)Nc2nccs2)cc1`, the viability is 101% (inactive).

For `CC(=O)c1cccc(NC(=O)N2C3CCC2CC(O)(c2cccnc2)C3)c1` (stereo not given), the viability was 106% (inactive).

In the case of `Cc1nc2scc(-c3cccs3)c2c(=O)n1-n1cccc1`, the viability is 99.3% (inactive).

As for `NC1=NC(c2ccc(Br)cc2)n2c(nc3ccccc32)N1` (stereo not given), the viability is 81.4% (inactive).

Regarding `CSCC[C@@H](Nc1nc(-c2ccccc2)nc2c1oc1ccccc12)C(=O)O`, the viability is 93.8% (inactive).

With `Cc1csc(SCC(=O)NC(=O)NCc2ccccc2)n1`, the viability is 95.2% (inactive).

On to `CCSc1ncc(C#N)c(=O)[nH]1`, for which the viability was 95% (inactive).

With `CCSc1nnc(NC(=O)CSc2ncccn2)s1`, the viability is 107% (inactive).

Turning to `COc1ccc(N2CCN(CCCNC(=O)C3(S(=O)(=O)c4ccc(Cl)cc4)CC3)CC2)cc1`, the viability was 83.1% (inactive).

On to `COc1ccc(OC)c(C2=NOC(C(=O)NCCN3CCOCC3)C2)c1` (stereo not given), for which the viability is 90.6% (inactive).

With `COc1ccc(CN2CC(C(=O)NCc3ccccn3)CC2=O)cc1` (stereo not given), the viability was 105% (inactive).

As for `c1ccc(-n2ncc3c(N4CCCCC4)ncnc32)cc1`, the viability is 70% (inactive).
